The list is not random: actives were taken first. Their share in the collection is about 2.5%.
KLF5 inhibitor: kruppel-like factor 5 inhibition. DLD-1 KLF5 promoter-luciferase reporter, luminescence. inhibition, % at 5 µM. 290,000 compounds, 0.23% hits. AID 1700;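 active means inhibition above a per-plate limit of that plate's mean compound inhibition plus 3 SD, cut at about 60% in these data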;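 further: 0% = DMSO wells and 100% = LY294002 at 200 µM; higher means less KLF5 promoter-driven luciferase light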
697 NFkB inh: inhibitors of the PMA/ionomycin-induced NF-kB reporter in 697 B cells. inhibition, % at 4 µM. 330,000 compounds, 0.33% hits. 697 B-cell NF-kB luciferase reporter, 16 h; in the data active means inhibition above about 35%
aSyn 5UTR inh: 5' untranslated region of α-synuclein, MLPCN primary screen. alpha-synuclein 5'UTR reporter, inhibitor activity. 300,000 compounds, 0.82% hits. inhibition, % (tested at 7.5 µM); in the data active means inhibition above about 60%;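 further: H4 neuroglioblastoma cells stably carrying SNCA 5'UTR luciferase fusion; 0% = DMSO wells and 100% = positive control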
ANO1 block: mouse TMEM16A channel inhibition, primary screen | normalized B-score (activity score, 25-100; higher = stronger inhibition) at 10 µM | HEK293 TMEM16A/YFP iodide influx fluorescence, ionomycin | Q8BHY3 | AID 588511 | 310,000 compounds, 1.2% hits;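 active means ratio plate-corrected score three or more library SD toward inhibition, starting fluorescence score within five deviations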;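 further: score derived from kinetic fluorescence span divided by baseline fluorescence per well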
Target sequence (Q8BHY3 whole entry, looked up): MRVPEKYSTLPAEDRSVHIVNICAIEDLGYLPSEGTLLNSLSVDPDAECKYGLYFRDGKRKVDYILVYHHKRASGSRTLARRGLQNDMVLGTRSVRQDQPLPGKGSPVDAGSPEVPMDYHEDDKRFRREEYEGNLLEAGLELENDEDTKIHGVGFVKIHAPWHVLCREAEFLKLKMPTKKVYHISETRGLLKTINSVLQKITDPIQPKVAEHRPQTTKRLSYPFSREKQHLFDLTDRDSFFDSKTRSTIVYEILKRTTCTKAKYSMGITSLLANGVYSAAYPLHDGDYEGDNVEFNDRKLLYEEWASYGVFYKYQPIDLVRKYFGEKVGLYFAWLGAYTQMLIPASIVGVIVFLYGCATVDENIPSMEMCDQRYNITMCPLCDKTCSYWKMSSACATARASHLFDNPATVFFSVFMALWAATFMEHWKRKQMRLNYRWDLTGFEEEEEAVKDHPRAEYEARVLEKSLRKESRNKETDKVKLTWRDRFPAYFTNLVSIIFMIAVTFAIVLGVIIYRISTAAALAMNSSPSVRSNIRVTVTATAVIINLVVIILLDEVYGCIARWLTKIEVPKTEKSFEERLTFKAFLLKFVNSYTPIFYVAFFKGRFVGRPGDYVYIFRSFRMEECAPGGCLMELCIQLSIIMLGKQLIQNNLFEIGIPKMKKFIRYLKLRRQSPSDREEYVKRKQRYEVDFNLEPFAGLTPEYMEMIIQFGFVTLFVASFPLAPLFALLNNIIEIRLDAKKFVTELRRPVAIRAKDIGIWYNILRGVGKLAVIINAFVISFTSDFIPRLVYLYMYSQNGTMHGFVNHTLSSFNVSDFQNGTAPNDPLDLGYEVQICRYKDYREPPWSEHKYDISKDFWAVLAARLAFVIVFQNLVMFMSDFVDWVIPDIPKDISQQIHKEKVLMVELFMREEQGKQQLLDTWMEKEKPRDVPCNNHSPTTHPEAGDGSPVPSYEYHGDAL
ANO1 activ: mouse TMEM16A channel activation, primary screen. Q8BHY3. HEK293 TMEM16A/YFP-H148Q/I152L, iodide quench fluorescence; hits give low values. B-score at 10 µM. 340,000 compounds, 0.3% hits. AID 623877;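 active means fluorescence-ratio B-score plate-corrected deviation score at least 3 library SD below zero, with starting fluorescence score within 5 deviations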;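 further: channel opened by trigger with iodide after compound preincubation; score built on the fluorescence ratio of max minus min over baseline; more negative score means more quench and so TMEM16A activation or potentiation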
Jurkat NFkB inh: inhibitors of the PMA/ionomycin-induced NF-kB reporter in Jurkat cells. PMA/ionomycin-induced NF-kB luciferase reporter, luminescence. inhibition, % at 4 µM. 330,000 compounds, 0.53% hits. AID 435003; in the data active means inhibition above about 50%
* = called active by the depositor; i = inactive; / = no result shown.

SMILES	KLF5 inhibitor	697 NFkB inh	aSyn 5UTR inh	ANO1 block	ANO1 activ	Jurkat NFkB inh
Cc1cc(C)cc(-n2ncc3c2CCCC3NC(=O)c2cc(C)n(C)n2)c1 (stereo unspecified)	-49	-13	-3	i	i	-16
Cc1cc(C(=O)COC(=O)c2ccc(O)cc2)c(C)n1-c1ccccc1F	-51	-114	-78	i	-29*	-37
CCOC(=O)Cc1nn(Cc2nc(-c3ccc(C#N)cc3)cs2)c(=O)c2ccccc12	-36	-42	2	25*	i	17
COc1ccc2cc(/C=N/NC(=O)c3ccc(CN(c4cccc(Cl)c4Cl)S(C)(=O)=O)cc3)c(Cl)nc2c1	-21	17	67*	i	i	28
CCOCCCNC(=O)C1(O)c2cc(Br)ccc2NC(=O)N1c1ccc(OCC)cc1 (stereo unspecified)	-19	18	14	i	i	8
CC(Oc1ccc(Br)cc1)C(=O)Nc1ccc(S(=O)(=O)N(C)C2CCN(C)CC2)cc1 (stereo unspecified)	/	-37	5	i	-10*	24
O=C(Nc1nc(-c2ccccn2)cs1)c1cccc(-n2cnnn2)c1	9	-26	83*	i	i	16
COc1ccc(Cn2nnnc2C(C(C)C)N(Cc2ccco2)Cc2cccs2)cc1 (stereo unspecified)	4	28	12	i	i	-6
CCOc1ccccc1NC(=O)C(Sc1ccccc1)c1ccccc1 (stereo unspecified)	-9	6	35	100*	i	-25
Cc1ccc(-n2nc3c(N4CCC(C(=O)NCc5ccccc5C)CC4)nnc(C)c3c2C)cc1	-11	14	45	i	i	32
Cc1cccc(C(=O)OC(C)C(=O)Nc2ccc(S(=O)(=O)N3CCCC3)cc2)c1O (stereo unspecified)	/	-34	2	i	i	4
COc1ccc(N2CCN(C(=O)NC(=O)c3ccc(Cl)cc3)CC2)cc1	-6	16	23	i	i	-11
CC1(c2ccc(OC(F)F)cc2)NC(=O)N(CC(=O)Nc2ccc3[nH]c(=O)[nH]c3c2)C1=O (stereo unspecified)	/	-9	-4	i	i	12
CC(=O)N1c2c(cc(Br)cc2S(=O)(=O)N2CCN(c3ccccc3F)CC2)CC1C (stereo unspecified)	-15	-17	12	25*	i	4
Cc1ccc(CNC(=O)COC(=O)c2cc(C)oc2C)cc1	/	12	/	/	i	2
CN(CC1CCCN(CCc2cccc(C(F)(F)F)c2)C1)C(=O)c1cc2ccccc2o1 (stereo unspecified)	-4	-3	8	/	i	17
COc1ccc(C(=O)/C=C/C(=O)N(CC(=O)NC2CCCCC2)Cc2ccccc2)c(O)c1	-38	/	67*	/	i	/
NC(=O)c1ccc(NS(=O)(=O)c2ccc(Br)s2)cc1	/	23	/	/	-21*	10
N/C(=N\OC(=O)c1ccc(=O)n(Cc2ccccc2)c1)c1ccccn1	-49	-73	-29	i	i	-10
Cc1ccc(S(=O)(=O)CC(=O)Nc2nc(-c3ccccc3)cs2)cc1	1	-21	17	i	-5*	-1
CC(C)Cn1c(N)c(C(=O)COC(=O)c2ccc(F)cc2)c(=O)n(C)c1=O	-1	-24	25	i	i	-3
Cc1c(Cl)cccc1NS(=O)(=O)c1ccc(-c2ccc(=O)[nH]n2)o1	-7	-8	5	i	i	-4
COc1cccc(C(CCc2cc(OC)c(OC)c(OC)c2)NC(C)=O)c1 (stereo unspecified)	/	/	/	/	i	/
CCOC(=O)[C@H]1[C@H]2COc3ccc(Cl)cc3[C@@H]2N2C(=O)c3ccc(F)cc3NC(=O)[C@@]12C	/	27	/	i	-13*	3
COc1ccccc1NC(=O)c1ccc2c(O)c(S(=O)(=O)c3ccccc3)c(=O)[nH]c2c1	-30	-8	-4	i	i	-2
SMILES	KLF5 inhibitor	697 NFkB inh	aSyn 5UTR inh	ANO1 block	ANO1 activ	Jurkat NFkB inh
Cc1c(C(C)C)c(=O)n(-c2ccc(S(=O)(=O)NCc3ccccc3)cc2)n1C	-21	-9	-35	25*	i	47
CCOc1ccccc1CNC(=O)C1CCN(c2nnc(C)c3c(C)n(-c4ccc(C)cc4)nc23)CC1	-3	2	78*	i	i	34
CCCCc1c(C)c(C#N)c2nc3ccccc3n2c1Cl	-16	/	109*	/	/	/
O=C(NNC(=O)c1cccnc1SCc1cccc([N+](=O)[O-])c1)c1ccccn1	18	-37	103*	i	i	-5
O=[N+]([O-])c1cc(/C=N/O)ccc1N1CCCC1	-2	-16	26	i	i	-18
CCOc1ccc(-c2nc(C#N)c(NCc3ccc4c(c3)OCO4)o2)cc1	-2	-3	-28	i	i	5
COc1cc(C(=O)N/N=C/c2cn(Cc3cccc(F)c3)c3ccccc23)ccc1O	-13	3	62*	i	i	10
C/C(=N\Nc1ncnc2sc(C)c(C)c12)c1ccccn1	24	9	105*	i	i	50
C/C(=N\NC(=O)c1c(Br)c(C)nn1C)c1cccc(NC(=O)C2CCC2)c1	-41	11	-37	i	i	-5
Cc1nn(-c2ccccc2)c(Cl)c1/C=N/NC(=O)c1ccccc1NS(=O)(=O)c1cccs1	-18	5	-3	100*	i	9
Cc1[nH]c2ccc(C(=O)OC(C)C(=O)NC3(C#N)CCCCC3)cc2c1C (stereo unspecified)	/	-11	-1	i	i	15
CC(=O)Nc1ccc2cc3ccc(NC(C)=O)cc3nc2c1	-27	/	-73	i	-9.8*	/
CC(C)(C)OC(=O)N[C@@H](Cc1ccccc1)c1nnc(S(=O)(=O)Cc2ccccc2)o1	-2	-23	/	i	/	37
Cc1ccc(C(=O)n2c(N)nc3ccccc32)cc1	51	-63	81*	i	i	10
CCN=C1S/C(=C\c2cn(CC(=O)NCc3ccco3)c3ccccc23)C(=O)N1CC	-16	23	65*	i	i	-11
O=S(=O)(Nc1ncnc2sc3c(c12)CCC3)c1ccc(Cl)s1	-17	1	15	25*	i	3
Cc1ccc(NS(=O)(=O)c2ccc(C(=O)N3CCN(c4ncccn4)CC3)cc2)cc1	-23	-33	11	25*	i	13
OCCN1CCN(CC/C=C2/c3ccccc3CSc3ccccc32)CC1	/	-49	103*	i	i	-38
COc1ccc(NC(=O)Nc2nnc(CC(=O)NCc3ccccc3)s2)cc1	-14	12	17	i	i	-27
C[C@H](NC(=O)[C@H](Cc1ccccc1)n1c(=O)[nH]c2ccccc2c1=O)C(=O)N1CCC(C(=O)O)CC1	6	9	-3	i	i	7
CC(C)COc1cccc(C(=O)N(C)CC(=O)Nc2cccc3ccccc23)c1	/	-2	/	/	i	-4
CC(C)c1ccc(OCC(=O)NNC(=S)NC(=O)c2ccco2)c(Br)c1	6	2	-7	i	i	-4

Screening data deposited in PubChem BioAssay by several laboratories.
